# Reference: ChEMBL document CHEMBL4513216, “Probing the Open Global Health Chemical Diversity Library for Multistage-Active Starting Points for Next-Generation Antimalarials” (ACS Infect Dis, 2020)
# In all, about 69,000 compounds went through this assay and about 8,600 (12%) showed an effect of 50% or more. Many of the other results were omitted from the sample, so strong results are more common in it than they were.
# Test system: Plasmodium berghei
# Test: Screen against P. berghei liver stage (PbLuc), transformed with Luciferase, at 10uM
# Assay type: functional, HepG2
# Conditions: tested at 10 uM
row,Structure (SMILES),INHIBITION
1,CCN1CCN(C(C)CNC(=O)Nc2nnc(C(C)C)s2)CC1 (stereo not drawn),-11.6%
2,Cc1cccc2c1NC(c1cnc(C3CCC3)s1)NC2=O (stereo not drawn),39.3%
3,Cc1nc2ccccc2n1CCNCc1cccc(O)c1,-57.5%
4,CC(C)C(=O)Nc1ccc(Sc2nncn2C)c(Cl)c1,24.8%
5,CN(C)C(=O)COC1COC2(CCN(S(C)(=O)=O)CC2)C1 (stereo not drawn),37%
6,CC(Cn1cccn1)NCc1nc(-c2cccc(Cl)c2)no1 (stereo not drawn),26.3%
7,COc1ccccc1C1=NOC(CC2(C(=O)NCCO)CCOCC2)C1 (stereo not drawn),8.72%
8,Cn1ccc(C(=O)N2CCN(c3cc(C#N)ccn3)CC2)cc1=O,59.4%
9,O=C(c1ccco1)N1C2CCC(O)(CC2)C1CN1CCOCC1 (stereo not drawn),17.7%
10,CCCN(Cc1ccccc1)Cn1nc(C)c2c(C)onc2c1=O,49.9%
11,CN(C)CC1(O)CCCN(C(=O)Cc2ccc(Cl)c(Cl)c2)C1 (stereo not drawn),52.2%
12,O=c1[nH]c2nc(NC3CC3)ncc2c(=O)n1-c1ccc(F)cc1,13.8%
13,Clc1cccc(-n2cnnn2)c1N1CCCC1,11%
14,Cc1nccn1CCN(C)C(=O)C1CCCN(C2CCOCC2)C1 (stereo not drawn),34.1%
15,CC(Cn1cccn1)NCc1cnc(N2CCCC2)nc1 (stereo not drawn),53.2%
16,O=C(CCC(F)(F)F)NCC1CCCS1 (stereo not drawn),31.5%
17,CC(C)C[C@H](NC(=O)NC1CCS(=O)(=O)C1)C(=O)NCc1cccnc1 (stereo partly drawn),44.9%
18,O=C1CC(c2ccncc2)c2c(sc3c2CCCC3)N1 (stereo not drawn),20.4%
19,O=C(NCc1cccnc1)C1=NOC2(CCN(C(=O)N3CCCC3)C2)C1 (stereo not drawn),-50.9%
20,COCC(=O)NCc1cc2n(n1)CCCN(Cc1ccccc1SC)C2,-46.2%
21,Cc1ccc(N2CC[C@@H]3[C@@H](CO[C@H]3CNC(=O)c3ccco3)C2)nn1,57.1%
22,CCCn1nc(C)c(C(=O)N(C)[C@@H]2CC[C@@H](N3CCCC3)[C@@H]2O)c1C,32%
23,COc1ccc(CNC(=O)N2CCOCC2C2CC2)cc1C (stereo not drawn),66.7%
24,CN(Cc1ccccc1)CC(O)Cn1cnc2c(Cl)cc(Cl)cc2c1=O (stereo not drawn),27.433%
25,CC(=O)c1c(F)cccc1N1CCC(Cc2cccnc2)CC1,83.4%
26,CCC(NC(=O)C1CCN(S(C)(=O)=O)CC1)c1ccc(C)cc1C (stereo not drawn),88%

row,Structure (SMILES),INHIBITION
1,FC(F)(F)c1cc(NCCCn2cccn2)nc(-c2cccnc2)n1,15.1%
2,O=C(NCCCSc1ccc(F)cc1)C1CCc2cn[nH]c2C1 (stereo not drawn),50.8%
3,O=C(CN1CCOC(c2ccc(Cl)c(Cl)c2)C1)NCc1ccco1 (stereo not drawn),21.5%
4,CC(C)(C)c1ncc2c(n1)CN(c1cc(NCCO)nc(N)n1)C2,3.84%
5,CC(=O)N[C@@H]1CN(C(=O)c2cnc3ccccc3c2)C[C@H]1O,22%
6,CCN(Cc1ccc2c(c1)OCCO2)C(=O)NC(C)Cn1cccn1 (stereo not drawn),45.7%
7,O=S(=O)(c1cccs1)N1CCCCC1c1ccn[nH]1 (stereo not drawn),29.3%
8,CN(C)c1nc2c(c(N3CCC(O)CC3)n1)CN(CC(C)(C)C)CC2,22.4%
9,Cc1cc(CNC(=O)NC(C)c2ccncc2)no1 (stereo not drawn),11.8%
10,O=S(=O)(NCC1COc2ccccc2C1)N1CCCCCC1 (stereo not drawn),-9.3%
11,CCC1CN(C)c2ccccc2CN1C(=O)CCn1cncn1 (stereo not drawn),44%
12,CC1c2cc(F)ccc2CCN1C(=O)c1[nH]c(=O)[nH]c(=O)c1N (stereo not drawn),33.4%
13,CCc1nsc(N2CCN(C(=O)COc3ccccc3)CC2)n1,-39.2%
14,Cc1noc(C)c1CCC(=O)N1CCN(Cc2cscn2)CC1,1.7%
15,CCc1ccsc1C(=O)N1CCN(CC(C)O)CC1 (stereo not drawn),-27.8%
16,O=C(Cc1cccnc1)NCCSc1ccccc1F,-11.6%
17,COc1ccc(C)cc1NC(=O)Nc1cnc(O)nc1O,0.29%
18,Cc1ccsc1-c1nc(CN(C)Cc2cc[nH]n2)c(C)o1,54.6%
19,CN(C)C(=O)CO[C@H]1CO[C@@]2(CCN(Cc3ccsc3)C2)C1,24%
20,CC(NC(=O)CCc1ccsc1)c1ccc2c(c1)NC(=O)CO2 (stereo not drawn),1.223%
21,Cc1cc(S(=O)(=O)N(CC(N)=O)CC(C)C)ccc1Br,60.3%
22,CN(C)CCNc1ccc(-c2nc(-c3ccccc3F)no2)cn1,80.7%
23,CCOc1ccc2[nH]c(=O)c(CN3CCC(O)CC3)cc2c1,20.2%
24,Cc1nccn1-c1ccc(C(C)NCCC(C)C)cc1 (stereo not drawn),62.8%
25,O=C(NC1CC1)[C@H]1C[C@H]2OCC[C@H]2N(Cc2ccc3ccccc3n2)C1,38.1%
26,Cc1nn2cccnc2c1C(=O)NCc1ccccc1OCC1CC1,18.3%

row,Structure (SMILES),INHIBITION
1,COC(=O)c1cccn1C1CCN(Cc2nc3ccccc3o2)CC1,15.6%
2,OCc1ccc(CN(CCCn2ccnc2)Cc2cccnc2)o1,56%
3,CS(=O)(=O)N1CCC2(CCCN(Cc3ccccn3)C2)C1 (stereo not drawn),-11.6%
4,O=C(NCCSc1ccccc1)[C@H]1CNC[C@H](C(=O)N2CCOCC2)C1,11.2%
5,O=C(c1ccco1)N1CCCC12CCN(c1ncccn1)CC2,-72.6%
6,CN1CCN(C(=O)c2cc[nH]c(=O)c2)Cc2ccccc21,20%
7,O[C@@]1(c2ccccn2)CC[C@H]2CN(Cc3cccc(Cl)c3Cl)C[C@H]21,61.4%
8,CN(C)c1nc2c(c(N3CCCC4(CC3)CNC(=O)O4)n1)CCCC2 (stereo not drawn),-26.8%
9,COCCN(Cc1ccc(F)cc1Cl)C(=O)c1ccc(=O)[nH]n1,16.6%
10,CC(NC1(CNC(=O)OC(C)(C)C)CCOCC1)c1ccccc1 (stereo not drawn),36.6%
11,Fc1ccc(C2(CNC3=NCCN3)CCCC2)cc1,27.6%
12,Cc1ccc(CNCc2ccc(N3CCC(CO)CC3)nc2)c(C)c1,58.7%
13,O=C(N[C@@H]1CN(Cc2ccc(F)cc2)C[C@H]1O)c1cscn1,10%
14,COCCn1ccc2ccc(C(=O)N3CCN(C(C)=O)CC3)cc21,10.5%
15,CC(=O)N1CCOC(Cc2cccc(C(F)(F)F)c2)C1 (stereo not drawn),7.1%
16,Cc1[nH]c2cc(C3CCCCN3C(=O)C3CC3)nn2c(=O)c1C (stereo not drawn),-3.02%
17,O=C1CC(c2ccc(F)cc2)c2cnn(C3CCCC3)c2N1 (stereo not drawn),70.2%
18,Cc1nc(C(=O)N2CCOC(Cc3ccccc3)C2)co1 (stereo not drawn),-48.5%
19,Cc1nc(CO[C@@H]2CN(Cc3ccco3)[C@@H]3COC[C@@H]32)cs1,18.2%
20,CC(COc1ccc(F)cc1F)NC(=O)NCCN1CCOCC1 (stereo not drawn),-32.4%
21,CCNC(=O)[C@@H]1C[C@@H](NC(=O)CSC)CN1Cc1ccncc1,29.6%
22,COc1c(F)cc(-c2cccc3c2OC(CN)C3)cc1F (stereo not drawn),27.6%
23,COCc1nc(C(=O)N2CCCC2c2cc(C)no2)cs1 (stereo not drawn),-3.2%
24,O=C(c1ccoc1)N1CC[C@@H]2O[C@@H](COCc3ccccn3)CC[C@@H]21,53.2%
25,COc1ccc(NC(=O)N2CCCCC2c2ncc[nH]2)cc1 (stereo not drawn),11.2%
26,Cc1ccncc1C(=O)N1C[C@H]2CN(CC3CCC3)C[C@@]2(C(=O)O)C1,42.3%

row,Structure (SMILES),INHIBITION
1,CCc1nc(C2CCCN(C(=O)NC(C)C)C2)no1 (stereo not drawn),13.6%
2,Cc1nc2c(c(NCc3cc4ccccc4s3)n1)CCNCC2,46.1%
3,COc1cccc(C2CCCN2C(=O)NCCCn2cccn2)c1 (stereo not drawn),45.7%
4,CN(C)C(=O)Cn1c(C2CC2)c(CN2CCSCC2)c2cccnc21,23%
5,Cn1nc(N2CCCC(C(=O)Nc3nc4ccccc4[nH]3)C2)ccc1=O (stereo not drawn),51%
6,c1ccc(Oc2cccc(OC34CCCN(CC3)C4)c2)cc1 (stereo not drawn),65.7%
7,CCS(=O)(=O)N1C[C@@H]2COC[C@@H](Cc3nc(C)no3)[C@@H]2C1,12.1%
8,CCN(Cc1cscn1)CC1(C)Cc2c(N)nc(N)nc2O1 (stereo not drawn),33.85%
9,CSc1ccc(CN(CCO)C(=O)CCNC(C)=O)cc1,18.4%
10,COc1cccc(CNCc2nc3ccccc3c(=O)[nH]2)c1,16.5%
11,Cc1ccc(CC2COCCN(S(=O)(=O)c3ccccc3)C2)nc1 (stereo not drawn),1.62%
12,CC(C)N1CC2(CCC1=O)CCN(c1ccnc3ccccc13)CC2,20.5%
13,O=C(NCc1ccccn1)c1cnc(C2CCCN2)cn1 (stereo not drawn),18.3%
14,Cc1ccn(-c2ccccc2NCc2scnc2C)n1,58.3%
15,CCn1nc(CC(C)C)cc1C(=O)NCC(F)(F)F,15.4%
16,CCCC(C)NC1CCN(c2ccc(-n3ccnc3C)cc2)CC1 (stereo not drawn),52.1%
17,COCCN(C)Cc1cc(Cl)ccc1OCC(O)CN1CCCCCC1 (stereo not drawn),25.4%
18,CC(=O)N1CCN(Cc2ccc(C)o2)CC2(CC(=O)N(C)C2)C1 (stereo not drawn),3.81%
19,CC(C)Oc1ncnc2c1CCN(Cc1cccs1)CC2,40.7%
20,CN1CC[C@@H]2[C@@H](CO[C@H]2CNC(=O)c2nccn2C)C1,-17.7%
21,Cn1nccc1CN1CCOC(c2ccc(-c3cncnc3)cn2)C1 (stereo not drawn),23.8%
22,CN(CCc1ccccn1)C(=O)Nc1cccnc1N1CCCC1,44.7%
23,COc1cccc([C@@H]2CCN(Cc3cccc(C)n3)C[C@H]2O)c1,-3.83%
24,CC(=O)N(Cc1ccoc1)C1CCCCC1,-29.5%
25,CC(C)c1csc(C(=O)N2CCCC(Cn3cc(CO)nn3)C2)n1 (stereo not drawn),40.3%
